# From PubChem BioAssay (NCI)
# The panel holds about 79,000 compounds, 15% with a hit somewhere; the sample as a whole holds those more often. Values without a mark were called inactive. Calls of active or inactive are those of the source. No stated cut-off is given here; in the data, active means growth inhibition above about 70%; inactive means the rest.
# How the values were obtained:
# [1] = NCI Yeast Anticancer Drug Screen. Data for the rad52 strain (AID 147);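 further: 0% = growth of vehicle-treated control cultures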; conditions: S. cerevisiae rad52 mutant growth inhibition, stronger effect = higher value
# How it was run: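 Screen used a yeast mutant impaired in DNA repair. After compound exposure, growth was measured. Values reflect inhibition compared with vehicle-treated cells.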
# [2] = NCI Yeast Anticancer Drug Screen. Data for the wt1 strain (AID 149);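 further: 0% = growth of vehicle-treated wt1 cultures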; conditions: S. cerevisiae wt1 strain (SPY 50644) growth inhibition, stronger effect = higher value
# How it was run: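 wt1 strain grown with compound or vehicle; inhibition taken from the growth difference.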
# [3] = NCI Yeast Anticancer Drug Screen. Data for the rad50EPP+ strain (AID 151);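 further: 0% = growth of vehicle-treated control cultures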; conditions: S. cerevisiae rad50 mutant strain, stronger effect = higher value
# How it was run: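 Exposing the rad50EPP+ strain to each compound, growth was compared with vehicle-only cultures to give inhibition.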
# [4] = NCI Yeast Anticancer Drug Screen. Data for the mgt1 strain (AID 153); conditions: S. cerevisiae mgt1 mutant growth inhibition, stronger effect = higher value
# How it was run: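 Genetically defined yeast (mgt1) treated with compound; inhibition of growth expressed against vehicle-treated controls.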
# [5] = NCI Yeast Anticancer Drug Screen. Data for the rad50 strain (AID 155);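 further: 0% = growth of vehicle-only cultures of the same strain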; conditions: S. cerevisiae rad50 strain growth inhibition, stronger effect = higher value
# How it was run: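 DNA repair mutant yeast, compound exposure, growth read-out; inhibition is taken relative to vehicle.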
# [6] = NCI Yeast Anticancer Drug Screen. Data for the mec2-1 strain (AID 157); conditions: S. cerevisiae mec2-1 strain, stronger effect = higher value
# How it was run: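 Readout is yeast growth inhibition, normalised to vehicle-treated controls, in the mec2-1 strain exposed to compound.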
# [7] = NCI Yeast Anticancer Drug Screen. Data for the rad14 strain (AID 159);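 further: 0% = growth of vehicle-treated control cultures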; conditions: S. cerevisiae rad14 strain growth inhibition, stronger effect = higher value
# How it was run: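 DNA repair-defective yeast, compound-exposed; % growth inhibition derived by comparison with vehicle-treated controls.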
# [8] = NCI Yeast Anticancer Drug Screen. Data for the sgs1 mgt1 strain (AID 161);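 further: 0% = growth of cultures given vehicle only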; conditions: S. cerevisiae sgs1 mgt1 strain, stronger effect = higher value
# How it was run: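 Compounds are added to genetically altered yeast, and growth is compared with cultures given vehicle alone to give percent inhibition.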
# [9] = NCI Yeast Anticancer Drug Screen. Data for the CLN2oe strain (AID 163);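 further: 0% = growth of vehicle-only control cultures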; conditions: S. cerevisiae CLN2oe strain, stronger effect = higher value
# How it was run: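 Values reflect how much compound exposure reduced yeast growth, referenced to vehicle-exposed cells. Assay organism is a strain with a defined genetic change affecting cell-cycle control.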
# [10] = NCI Yeast Anticancer Drug Screen. Data for the cln2 rad14 strain (AID 165);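 further: 0% = growth equal to vehicle treated cultures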; conditions: S. cerevisiae cln2 rad14 strain, stronger effect = higher value
# How it was run: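 Relative to vehicle controls, growth inhibition of compound-treated cln2 rad14 yeast was recorded.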
# [11] = NCI Yeast Anticancer Drug Screen. Data for the bub3 strain (AID 167); conditions: S. cerevisiae bub3 mutant strain, stronger effect = higher value
# How it was run: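 In this screen, a yeast mutant lacking normal mitotic checkpoint function is challenged with compound. Relative growth versus vehicle gives the inhibition value.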
# [12] = NCI Yeast Anticancer Drug Screen. Data for the wt2 strain (AID 169);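 further: 0% = growth of vehicle-treated yeast cultures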; conditions: S. cerevisiae wt2 strain growth inhibition, stronger effect = higher value
# How it was run: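 Values express reduction in yeast growth under compound treatment, referenced to vehicle-treated cells.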
# [13] = NCI Yeast Anticancer Drug Screen. Data for the mlh1 strain (AID 171);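 further: 0% = growth of vehicle-treated control cultures of the same strain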; conditions: S. cerevisiae mlh1 strain growth inhibition, stronger effect = higher value
# How it was run: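 Steps: expose the defined-mutant yeast strain to compound; expose a parallel culture to vehicle; measure growth; express compound effect as inhibition relative to the vehicle culture.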
# [14] = NCI Yeast Anticancer Drug Screen. Data for the sgs1 strain (AID 173);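 further: 0% = growth of vehicle-only control cultures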; conditions: S. cerevisiae sgs1 mutant, stronger effect = higher value
# How it was run: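 Treat defined-mutant yeast with compound; measure growth; calculate inhibition relative to vehicle-treated cells.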
# [15] = NCI Yeast Anticancer Drug Screen. Data for the mlh1 rad18 strain (AID 175); conditions: S. cerevisiae mlh1 rad18 strain growth inhibition, stronger effect = higher value
# How it was run: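 Test agents were incubated with a yeast strain of defined genotype (DNA damage repair defect). Inhibition of growth was derived by comparison with vehicle-exposed cultures.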
# [16] = NCI Yeast Anticancer Drug Screen. Data for the rad18 strain (AID 177); conditions: S. cerevisiae rad18 mutant growth inhibition, stronger effect = higher value
# How it was run: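 A genetically defined yeast mutant impaired in DNA damage repair was treated with test compounds, then its growth was measured against cultures receiving vehicle alone.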
# [17] = at 5.0 µM (retest, dose inferred, filed as 0.5)
# [18] = at 50.0 µM (retest, dose inferred, filed as 5.0)
smiles,measurement,setting,value
O=C1C(/C=C/c2ccc(Cl)cc2)=NNC2N1N=C1NC(=O)C3(NN12)c1ccccc1-c1ccccc13 (stereo not drawn),growth inhibition,[1]; at 1.2 µM,-2%
same,growth inhibition,[1]; at 3.7 µM,-2%
same,growth inhibition,[1]; at 11.0 µM,-1%
same,growth inhibition,[1]; at 33.0 µM,-3%
same,growth inhibition,[1]; at 100.0 µM,10%
same,growth inhibition,[2]; at 1.2 µM,1%
same,growth inhibition,[2]; at 3.7 µM,2%
same,growth inhibition,[2]; at 11.0 µM,1%
same,growth inhibition,[2]; at 33.0 µM,2%
same,growth inhibition,[2]; at 100.0 µM,6%
same,growth inhibition,[3]; at 1.2 µM,-1%
same,growth inhibition,[3]; at 3.7 µM,-3%
same,growth inhibition,[3]; at 11.0 µM,1%
same,growth inhibition,[3]; at 33.0 µM,0%
same,growth inhibition,[3]; at 100.0 µM,10%
same,growth inhibition,[4]; at 1.2 µM,-2%
same,growth inhibition,[4]; at 3.7 µM,-2%
same,growth inhibition,[4]; at 11.0 µM,-2%
same,growth inhibition,[4]; at 33.0 µM,-13%
same,growth inhibition,[4]; at 100.0 µM,4%
same,growth inhibition,[5]; at 1.2 µM,-7%
same,growth inhibition,[5]; at 3.7 µM,-15%
same,growth inhibition,[5]; [17],-10%
same,growth inhibition,[5]; at 11.0 µM,-21%
same,growth inhibition,[5]; at 33.0 µM,-1%
same,growth inhibition,[5]; [18],22%
same,growth inhibition,[5]; at 50.0 µM,83.3% (active)
same,growth inhibition,[5]; at 100.0 µM,12%
same,growth inhibition,[6]; at 1.2 µM,0%
same,growth inhibition,[6]; at 3.7 µM,1%
same,growth inhibition,[6]; [17],-10%
same,growth inhibition,[6]; at 11.0 µM,0%
same,growth inhibition,[6]; at 33.0 µM,5%
same,growth inhibition,[6]; [18],25%
same,growth inhibition,[6]; at 50.0 µM,76.2% (active)
same,growth inhibition,[6]; at 100.0 µM,9%
same,growth inhibition,[7]; at 1.2 µM,-1%
same,growth inhibition,[7]; at 3.7 µM,-2%
same,growth inhibition,[7]; at 11.0 µM,-1%
same,growth inhibition,[7]; at 33.0 µM,0%
same,growth inhibition,[7]; at 100.0 µM,5%
same,growth inhibition,[8]; [17],-4%
same,growth inhibition,[8]; [18],22%
same,growth inhibition,[8]; at 50.0 µM,73.5% (active)
same,growth inhibition,[9]; at 1.2 µM,-3%
same,growth inhibition,[9]; at 3.7 µM,-3%
same,growth inhibition,[9]; at 11.0 µM,1%
same,growth inhibition,[9]; at 33.0 µM,9%
same,growth inhibition,[9]; at 100.0 µM,14%
same,growth inhibition,[10]; [17],18%
same,growth inhibition,[10]; [18],32%
same,growth inhibition,[10]; at 50.0 µM,62.9%
same,growth inhibition,[11]; at 1.2 µM,-2%
same,growth inhibition,[11]; at 3.7 µM,1%
same,growth inhibition,[11]; [17],-19%
same,growth inhibition,[11]; at 11.0 µM,0%
same,growth inhibition,[11]; at 33.0 µM,-2%
same,growth inhibition,[11]; [18],-12%
same,growth inhibition,[11]; at 50.0 µM,87.2% (active)
same,growth inhibition,[11]; at 100.0 µM,1%
same,growth inhibition,[12]; at 1.2 µM,-2%
same,growth inhibition,[12]; at 3.7 µM,-2%
same,growth inhibition,[12]; at 11.0 µM,-2%
same,growth inhibition,[12]; at 33.0 µM,1%
same,growth inhibition,[12]; at 100.0 µM,4%
same,growth inhibition,[13]; at 1.2 µM,0%
same,growth inhibition,[13]; at 3.7 µM,0%
same,growth inhibition,[13]; at 11.0 µM,1%
same,growth inhibition,[13]; at 33.0 µM,2%
same,growth inhibition,[13]; at 100.0 µM,4%
same,growth inhibition,[14]; at 1.2 µM,-1%
same,growth inhibition,[14]; at 3.7 µM,0%
same,growth inhibition,[14]; at 11.0 µM,-1%
same,growth inhibition,[14]; at 33.0 µM,1%
same,growth inhibition,[14]; at 100.0 µM,3%
same,growth inhibition,[15]; [17],-34%
same,growth inhibition,[15]; [18],62%
same,growth inhibition,[15]; at 50.0 µM,87.7% (active)
same,growth inhibition,[16]; at 1.2 µM,-3%
same,growth inhibition,[16]; at 3.7 µM,-1%
same,growth inhibition,[16]; at 11.0 µM,-1%
same,growth inhibition,[16]; at 33.0 µM,0%
same,growth inhibition,[16]; at 100.0 µM,17%
